MOR-DOR ag: agonists of human mu-delta opioid receptor heterodimerization | P35372+P41143 | cells, OPRM1-OPRD1 heterodimerization, luminescence | activation, % at 9.3 µM | 340,000 compounds, 0.3% hits
MIN6 prolif: inducers of beta-cell replication in MIN6 cells | proliferation, % at 10 µM | MIN6 cells proliferation, ATPlite luminescence, 48 h; cells starved in 0.2% serum; 100% = growth in 10% serum | 330,000 compounds, 0.29% hits;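 active = compounds whose signal lies at least 3.5 SD above the mean of all wells on their plate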
HTR5A inv ctr: counter-screen for OPRM1-OPRD1 inverse agonists: human HTR5A inverse agonism; HTR5A cell line, luminescence; inhibition, % at 9.3 µM; 340,000 compounds, 0.083% hits; in the data active = inhibition mostly above about 23%, no sharp cut-off; inactive = mostly below about 18%
Target sequence (P47898 whole entry, looked up): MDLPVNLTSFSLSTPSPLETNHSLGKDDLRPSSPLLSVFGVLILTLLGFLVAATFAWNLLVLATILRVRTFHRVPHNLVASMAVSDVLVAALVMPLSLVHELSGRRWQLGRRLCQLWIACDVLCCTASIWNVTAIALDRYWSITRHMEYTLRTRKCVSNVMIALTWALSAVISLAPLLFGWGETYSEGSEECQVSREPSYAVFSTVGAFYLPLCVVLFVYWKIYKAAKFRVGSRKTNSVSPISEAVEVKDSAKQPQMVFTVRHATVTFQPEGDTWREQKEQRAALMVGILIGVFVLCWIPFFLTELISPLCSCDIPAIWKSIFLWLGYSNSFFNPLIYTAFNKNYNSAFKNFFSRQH
V-ATPase pH: regulators of yeast V-ATPase proton transport; AID 504577; S. cerevisiae, pHLuorin cytosolic pH fluorescence; 350,000 compounds, 0.37% hits; response, % at 10 µM; in the data active = response mostly above about 7.3%, no sharp cut-off; inactive = mostly below about 5.4%; note: actives read high
OPRM1-OPRD1 inv: inverse agonists of human mu-delta opioid receptor heterodimerization; inhibition, % at 9.3 µM; cell-based MOR-DOR heterodimer luminescence, inverse agonism; AID 504357; 340,000 compounds, 0.21% hits; in the data active = inhibition above about 22%, passing the limit was not always enough
HTR5A ag ctr: counter-screen for OPRM1-OPRD1 agonists: human HTR5A agonism; P47898; HTR5A agonist assay, luminescence, cell-based; activation, % at 9.3 µM; 340,000 compounds, 0.61% hits; AID 504692; in the data active = activation mostly above about 9.5%, no sharp cut-off; inactive = mostly below about 7.6%
MOR-DOR ag conf: confirmation of human OPRM1-OPRD1 heterodimerization agonists. cells, MOR-DOR heterodimerization, luminescence complementation. 830 compounds, 45% hits. activation, % at 9.3 µM. shares compounds with MOR-DOR ag
HTR5A ag counter: HTR5A agonism, opioid heterodimer counter-screen; activation, % at 9.3 µM; shares compounds with MOR-DOR ag; HTR5A agonist counterscreen, cell luminescence; 830 compounds, 8% hits; AID 504905; in the data active = activation above about 17%
Numbers stand for hits; . = inactive; / = not tested or not shown; ! = repeats disagree. Compounds with a hit are over-represented: about 1.7% of the library has one in this group of screens. Cut-off read from the data, not from the text of the source, unless noted: active = activation above about 18%; inactive = the rest.

SMILES	MOR-DOR ag	MIN6 prolif	HTR5A inv ctr	V-ATPase pH	OPRM1-OPRD1 inv	HTR5A ag ctr	MOR-DOR ag conf	HTR5A ag counter
COCCC1CCCCN1C(=O)c1cc(COc2ccc(-n3cncn3)cc2)on1 (stereo not drawn)	.	.	.	.	.	.	/	/
CCOC(=O)C1(CCCc2ccccc2)CCN(Cc2cnn(C)c2)CC1	98	.	.	.	.	.	115	.
Oc1cccc(C(=S)N2CCC(Cc3ccccc3)CC2)c1	.	.	.	.	.	.	/	/
Cc1nn(Cc2noc(C(=O)NCc3ccccn3)n2)c(C)c1Br	.	.	.	.	.	.	/	/
Cc1ccccc1Cn1c(O)c(N=NC(=S)Nc2ccccc2F)c2ccccc21	18	.	.	.	.	.	76	.
O=C(CCS(=O)(=O)c1ccccc1)NCCS(=O)(=O)c1ccccc1	.	.	.	.	.	.	/	/
COc1ccc(CC(=O)N(Cc2ccccc2)C(C)C)cc1	.	.	.	.	.	.	/	/
CC(=O)C1CCC2C3CC=C4CC(SC(=N)N)CCC4(C)C3CCC12C (stereo not drawn)	42	/	.	.	.	.	79	.
O=c1c2ccccc2[nH]c(=S)n1C1CCCCC1	.	.	.	.	.	.	/	/
CC(c1ccccc1)N1CCC(CNC(=S)Nc2cccc(Cl)c2)C1 (stereo not drawn)	19	.	.	.	.	.	.	28
O=C(COc1ccc(/C=N/NC(=O)c2cc3ccccc3o2)cc1Br)Nc1ccccc1	44.8	.	.	.	.	.	40.9	.
COCCn1c(=S)[nH]c2cc(C(=O)N3CCN(c4ccccc4OC)CC3)ccc2c1=O	.	.	.	.	.	.	/	/
CCOc1ccc(N(CC(=O)NCCc2ccccc2)C(=O)CCC(=O)Nc2cc(C)ccn2)cc1	.	.	.	.	.	.	/	/
COc1ccc(C)cc1N(CC(=O)Nc1cccnc1)S(=O)(=O)c1ccc(C)cc1	69.3	.	.	.	.	.	.	.
CCCCCCCCCCOC(=O)Cn1c(COc2ccccc2C)[n+](C)c2ccccc21	28	.	.	.	.	13	35	.
Cc1ccc(SCC(=O)Nc2ccc(-c3nc4ccccc4[nH]3)cc2)cc1	34	.	.	.	.	.	29	.
OCCN(Cc1ccccc1)Cc1ccccc1O	.	.	.	.	.	.	/	/
COc1ccc(NC(=O)COc2ccccc2C(=O)NCC(c2ccccc2)N(C)C)cc1Cl (stereo not drawn)	64.5	.	.	.	.	.	62.1	.
CC(=O)NC(Cc1c[nH]c2ccccc12)C(=O)NCCc1ccccn1 (stereo not drawn)	.	.	.	.	.	.	/	/
CN1CCN(C(=O)/C(=C\c2cccnc2)NC(=O)c2cccc(Br)c2)CC1	.	.	.	.	.	.	/	/
COc1ccccc1NC(=O)c1ccc(NC(=O)c2nc3nccc(C)n3n2)cc1	.	.	.	.	.	.	/	/
CN(C)C(CNC(=O)CCS(=O)(=O)c1ccccc1)c1ccccc1 (stereo not drawn)	60	.	.	.	.	.	.	.
CCOc1ccc2nc(NCCNC(=O)Nc3ccccc3)c(C#N)cc2c1	50	/	.	.	.	.	29	.
Cc1cccc(NC(=S)NC(C)CCc2ccccc2)c1 (stereo not drawn)	.	.	.	.	.	.	/	/
CCn1c(=O)c(C(=O)NCc2ccccc2)c(O)c2ccccc21	.	.	.	.	.	.	/	/
SMILES	MOR-DOR ag	MIN6 prolif	HTR5A inv ctr	V-ATPase pH	OPRM1-OPRD1 inv	HTR5A ag ctr	MOR-DOR ag conf	HTR5A ag counter
Oc1cccc(NC(=S)Nc2ccc(SC(F)F)cc2)c1	32	.	.	.	.	.	.	.
O=C(NCCc1ccc(Cl)cc1)C1CCC(CNc2nc(=S)[nH]c3ccccc23)CC1 (stereo not drawn)	33	.	.	.	.	.	36	.
O=C(Nc1ccc(Br)cc1)c1cc([N+](=O)[O-])cc([N+](=O)[O-])c1	22	.	.	.	.	.	.	.
COc1ccc(-c2nc(CN3CCC(C(=O)NCC4CCCO4)CC3)c(C)o2)cc1OC (stereo not drawn)	30	.	.	.	.	.	23	.
CC(=O)OCC(=O)C1CCC2C3CC=C4CC(O)CCC4(C)C3CCC12C (stereo not drawn)	.	.	.	.	.	.	/	/
CC(C)(CC(=O)O)CC(=O)N1CCCN(c2nccc(C(F)(F)F)n2)CC1	.	.	.	.	.	.	/	/
COC(=O)CC1(C(=O)OC)Oc2ccc(Br)cc2C(=O)N1c1ccc(Br)cc1Cl (stereo not drawn)	46.0	.	.	.	.	.	.	.
CN(C)C(CNC(=O)CCc1c[nH]c2ccccc12)c1ccccc1 (stereo not drawn)	138	.	.	.	.	.	20	.
CCn1c(/C=C/c2c(C)[nH]c3ccccc23)nc2ccccc2c1=O	27	.	.	.	.	.	.	.
CCCn1cc(CN2CCC(Cc3cccc(F)c3)(C(=O)OCC)CC2)c(C)n1	.	.	.	.	.	.	/	/
Cc1ccc(NC(=O)C2C3C=CC4(O3)C2C(=O)N(CCCN2CCCC2)C4C(=O)NC2CCCCC2)cc1Cl (stereo not drawn)	.	.	.	.	.	.	/	/
COc1ccc2cc(C)c(SCC(=O)Nc3cc(C)on3)nc2c1	18.4	.	.	.	.	.	.	.
Cc1c(OCC(=O)NCC2CCC(C(=O)O)CC2)ccc2c(-c3ccccc3)cc(=O)oc12 (stereo not drawn)	.	.	.	.	.	.	/	/
N#Cc1ccccc1NC(=O)CSc1cn[nH]n1	.	.	.	.	.	.	/	/
CCN(CC(=O)Nc1c(F)cccc1F)C(=O)Cc1c[nH]c2ccccc12	.	.	.	.	.	.	/	/
CC1CCC(NC(=O)CCNC(=O)c2ccc(Br)cc2)CC1 (stereo not drawn)	.	.	.	.	.	.	/	/
Cc1cccc(NC(=O)c2cc(-c3cc(C)ccc3O)n[nH]2)c1	18.4	.	.	.	.	.	.	.
Cc1nnsc1C(=O)Nc1ccc(Cl)cc1	.	.	.	.	.	.	/	/
Cc1ccc2[nH]c3c(N4CCc5ccccc5C4)ncnc3c2c1	371.4	.	.	.	.	.	.	19.4
COc1cccc(N2CCN(c3ncnc4c3cnn4-c3ccc(C)cc3C)CC2)c1	23.4	.	.	.	.	.	27.3	.
C/C=N\NC(=O)COc1cc(C)ccc1C	/	.	/	.	/	/	/	/
Cc1ccc(C)c(-n2cc(CNC(C)Cn3cncn3)c(-c3ccccc3)n2)c1 (stereo not drawn)	39.5	.	.	.	.	.	36.3	.
